Laboratory results from PubChem BioAssay AID1347145 (National Center for Advancing Translational Sciences (NCATS), 2019).
Records with an inconclusive call do not appear. Entries that show only a call come without a potency. Activity calls are given as the source filed them. Calls follow the shape of the dose curve; as a rule, active = well fitted inhibition curve with a large enough effect; inconclusive = small, poorly fitted or top-dose-only effect; inactive = no such curve, though single readings can be large or run the other way.

Target: N-terminal Xaa-Pro-Lys N-methyltransferase 1 (Homo sapiens) (UniProt Q9BV86)
Sequence (Q9BV86 whole entry, looked up): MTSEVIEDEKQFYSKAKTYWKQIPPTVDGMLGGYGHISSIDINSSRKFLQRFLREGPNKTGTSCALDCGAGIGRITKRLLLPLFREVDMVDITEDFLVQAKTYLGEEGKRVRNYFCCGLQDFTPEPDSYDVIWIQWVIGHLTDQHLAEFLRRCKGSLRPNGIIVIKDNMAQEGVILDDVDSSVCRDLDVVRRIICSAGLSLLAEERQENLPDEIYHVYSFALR
Assay: qHTS Assay for Inhibitors of N-terminal methyltransferase 1 (NTMT1): MTaseGlo Assay Confirmatory Screen, Round 1
How it was run: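 Luminescence from MTase-Glo conversion of SAH to ATP measured activity after a 30 min RT reaction with 1 µM SPKRIA substrate, 100 µM SAM and 125 nM enzyme. Normalization used no-enzyme and DMSO controls, followed by Hill fitting.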
Potency is read from the fitted curve at half-maximal effect.

| Compound | Potency |
| --- | --- |
| Nc1nc(Cl)nc2c1ncn2[C@H]1C[C@H](O)[C@@H](CO)O1 | inactive |
| CCCC(=O)Nc1ncnc2c1ncn2[C@@H]1O[C@@H]2COP(=O)(O)O[C@H]2[C@H]1OC(=O)CCC | inactive |
| C=C1OC(CO)(n2cnc3c(N)ncnc32)C(O)C1O (stereo unspecified) | inactive |
| OCC1OC(n2cnc3c(NO)ncnc32)C(O)C1O (stereo unspecified) | inactive |
| OC[C@@H]1O[C@@H](n2cnc3c(NCc4ccco4)ncnc32)[C@H](O)[C@H]1O | inactive |
| OC[C@H]1O[C@@H](n2cnc3c(NC4CCCC4)ncnc32)[C@H](O)C1O (stereo partly specified) | inactive |
| Nc1nc2c(ncn2[C@@H]2O[C@H](CO)[C@@H](O)[C@@H]2O)c(=O)[nH]1 | inactive |
| COc1cc2c(NC3CCN(C)CC3)nc(N3CCCN(C)CC3)nc2cc1OCCN(C)CCN(C)C | inactive |
| COc1cc2c(NC3CCN(C(C)C)CC3)nc(N3CCCN(C(C)C)CC3)nc2cc1OCCCN1CCCCC1 | inactive |
| Nc1ncnc2c1ncn2[C@@H]1O[C@H](C(=O)N2CCN(CC(=O)Nc3cccc4c3CNC4=O)CC2)[C@@H](O)[C@H]1O | inactive |
| Nc1ccnc2c1ncn2[C@@H]1O[C@H](CO)[C@@H](O)[C@H]1O | 17.2 µM (active) |
| CSc1ncnc2c1ncn2C1OC(CO)C(O)C1O (stereo unspecified) | 30.6 µM (active) |
| NC(=O)c1ccc[n+]([C@@H]2O[C@H](COP(=O)([O-])OP(=O)(O)OC[C@H]3O[C@@H](n4cnc5c(N)ncnc54)[C@H](O)[C@@H]3O)[C@@H](O)[C@H]2O)c1 | inactive |
| Nc1ncnc2c1ncn2[C@@H]1O[C@H](C[C@@H](N)CC[C@H](N)C(=O)O)[C@@H](O)[C@H]1O | inactive |
| Nc1ncnc2c1ncn2[C@@H]1O[C@@H](CO)[C@H](O)[C@H]1O | inactive |
| Nc1ncnc2c1ncn2[C@H]1C[C@H](O)[C@@H](CO)O1 | inactive |
| COc1cc2c(NC3CCN(C(C)C)CC3)nc(N3CCCN(C)CC3)nc2cc1OCCOCCN(C)C | inactive |
| NC(=S)c1ccc[n+]([C@@H]2O[C@@H](COP(=O)([O-])OP(=O)(O)OC[C@H]3O[C@@H](n4cnc5c(N)ncnc54)[C@H](OP(=O)(O)O)[C@@H]3O)C(O)C2O)c1 (stereo partly specified) | inactive |

| Compound | Potency |
| --- | --- |
| C=C1O[C@@](CO)(n2cnc3c(N)ncnc32)[C@H](O)[C@@H]1O | inactive |
| Nc1ncnc2c1ncn2C1O[C@H](COP(=O)(O)O)[C@@H](O)[C@H]1O (stereo partly specified) | inactive |
| CNc1nc(N2CCCN(C)CC2)nc2cc(OC)c(OC)cc12 | inactive |
| COc1cc2c(NC3CCN(C(C)C)CC3)nc(N3CCCN(C)CC3)nc2cc1OCCCN(C)C | inactive |
| COc1cc2c(NC3CCN(C)CC3)nc(N3CCCCC3)nc2cc1OCCCN(C)C | inactive |
| O=S(=O)(O)c1ccc(Nc2ncnc3c2ncn3[C@@H]2O[C@H](CO)[C@@H](O)[C@H]2O)cc1 | inactive |
| Nc1ncnc2c1ncn2[C@@H]1O[C@H](COP(=O)(O)OP(=O)(O)OP(=O)(O)OP(=O)(O)OC[C@@H]2O[C@H](n3cnc4c(N)ncnc43)[C@@H](O)C2O)C(O)[C@H]1O (stereo partly specified) | inactive |
| COc1cc2nc(N3CCOCC3)nc(NC3CCN(C)CC3)c2cc1OC | inactive |
| COc1cc2c(NC3CCN(C(C)C)CC3)nc(N3CCC(N4CCCC4)CC3)nc2cc1OCCCN1CCCCC1 | inactive |
| Cn1cnc2c(ncn2[C@@H]2O[C@H](CO)[C@@H](O)[C@H]2O)c1=N | inactive |
| COc1cc2nc(N3CCCN(C)CC3)nc(NC3CCN(C)CC3)c2cc1OC | inactive |
| CCN1CCN(c2nc(NC3CC3)c3cc(OC)c(OC)cc3n2)CC1 | inactive |
| OC[C@H]1O[C@@H](n2cnc3c(NC4CCCCC4)ncnc32)[C@H](O)[C@@H]1O | inactive |
| Nc1ncnc2c1ncn2C1OC(COP(=O)(O)O)C(O)C1O (stereo unspecified) | inactive |
| Nc1ncnc2c1ncn2[C@@H]1O[C@H](CO)[C@@H](O)[C@@H]1O | inactive |
| Nc1ncnc2c1ncn2[C@@H]1O[C@H](COP(=O)(O)OP(=O)(O)CP(=O)(O)O)[C@@H](O)[C@H]1O | inactive |
| O=C(Nc1ncnc2c1ncn2[C@@H]1O[C@@H]2COP(=O)(O)O[C@H]2[C@H]1O)c1ccccc1 | inactive |
| COc1cc2nc(N3CC[C@@H](N(C)C)C3)nc(NC3CC3)c2cc1OC | inactive |
